Data published in PubChem BioAssay AID1053144 (Broad Institute, 2014).
Screen size: about 3,400 compounds; about 160 (4.7%) were called active.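 How the source made its calls: active means fitted curve reaches 30% activation at a concentration no higher than the top valid tested dose, luminescence rising; inconclusive means no clear call, values can overlap the other calls; inactive means signal moving opposite to the expected increase, plus the rest.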 Not all results are given here. Potency and affinity values are given separately.

Test: TCF/LEF reporter activation in neural progenitors – cell-based, iPS-derived NPC, luciferase, Wnt3a, cherry-pick, dose response (AID 1053144);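 further: Wnt3a stimulus is conditioned medium from Wnt3a-transfected mouse L cells at 5% in well; 0% = neutral control wells and 100% = CHIR-99021 positive control wells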
Settings: Wnt3a EC25, 24 h; series mostly up to 26 µM; activation: at the top concentration

activation, inactive:
Cc1ccc(NC(=O)c2csc3c2CCCC3)cc1 8.16%
CCOc1ccc(NC(=O)c2csc3c2CCCC3)cc1 12.5%
CCOc1ccc(NC(=O)c2ccc3c(c2)N(C)CCS3)cc1 1.57%
O=C(CSc1ccsc1[N+](=O)[O-])NCc1ccco1 10.5%
COc1ccccc1Nc1ncnc2c1cnn2-c1cccc(C)c1 6.78%
CC(C)Nc1ncnc2c1cnn2-c1ccccc1 3.91%
Cc1ccc(OCC(=O)Nc2ccccc2F)cc1C 9.3%
c1ccc(CNc2ncnc3c2oc2ccccc23)nc1 13.2%
c1ccc2c(c1)oc1c(NCC3CCCO3)ncnc12 (centres undefined) 16.6%
CCOC(=O)N/N=C\c1ccccc1OC/C=C/c1ccccc1 2.48%
O=C(/C=C/Nc1cccc(O)c1)c1ccccc1 -2.82%
COc1ccc(C(=O)Nc2ccccc2C(=O)NCc2ccco2)cc1OC 1.33%
CC(=O)Nc1cccc(NC(=O)c2ccc(C)c([N+](=O)[O-])c2)c1 1.38%
O=C(Nc1cccc([N+](=O)[O-])c1)c1ccc2c(c1)OCCO2 9.15%
COc1ccc(-c2ccc(NC(=O)c3ccc(Br)o3)cc2)nn1 17%
Cc1cccc(Nc2ncnc3ccccc23)c1 0.509%
Cc1ccc(/C(=N/Nc2ncnc3ccccc23)C(=O)O)cc1 11.8%
Cc1ccc(C(=O)Nc2cc3c(oc2=O)CCCC3=O)cc1 9.54%
Cn1nnc2cc(C(=O)Nc3ccc4ccccc4c3)ccc21 16.4%
CCOc1ccc(C2C=C(c3ccccc3)Nc3nnnn32)cc1 (centres undefined) 2.97%
CCOc1ccc(-n2c(COc3ccc(C)cc3)nnc2SCC(N)=O)cc1 14.3%
COc1ccc(C(=Cc2ccccc2[N+](=O)[O-])C(=O)O)cc1 11.6%
O=C(Nc1ccc(NC(=O)c2cccs2)cn1)c1ccccc1 5.59%
O=C(Nc1ccc(NC(=O)C2CC2)cn1)c1ccccc1Cl 5.17%
COc1cc(NC(=O)c2cccs2)ccc1NC(=O)c1ccco1 11.8%
O=C(NCC1CCCO1)c1cc(-c2ccc(Cl)cc2Cl)on1 (centres undefined) 12.2%
O=C(Nc1ccc(F)cc1)c1cc(-c2ccccc2)no1 6.64%
Cc1cc([N+](=O)[O-])ccc1NC(=O)/C=C/c1cccs1 10.2%
COc1ccc2[nH]c3c(NCCCOC(C)C)ncnc3c2c1 13.2%
O=C(CNc1ccc2ccccc2c1)N/N=C/c1ccc(OC(=O)/C=C/c2ccco2)cc1 23.3% [at 12 µM]
CCN(C(=O)C=Cc1ccco1)c1ccccc1 4.04%
Cc1ccccc1Cn1nnc(-c2cccc(C(=O)O)c2)n1 4.93%
COc1ccc(S(=O)(=O)n2ccc(-c3cnc(-c4ccccc4)s3)n2)cc1 4.09%
Cc1cccc(Nc2nc(-c3ccc(F)c(C)c3)cs2)n1 4.46%
CC1CCCCN1C(=O)c1cc(-c2ccc3c(c2)OCO3)on1 (centres undefined) 9.54%
Oc1oc(-c2ccc(Br)cc2)nc1/C=N/c1ccccn1 8.38%
Cc1cccc(N2CC(C(=O)NC3CCCCCC3)CC2=O)c1C (centres undefined) -1.43%
CCCC(=O)Nc1nc2ccc(OCC)cc2s1 16.3%
COCC(=O)Nc1nc2ccc(C)cc2s1 6.09%
COc1ccc2sc(NC(C)=O)nc2c1 11%
CCC(=O)Nc1nc2cc(OC)ccc2s1 13.7%
Cc1ccc(-c2cn3c(=O)cc(C)[nH]c3n2)cc1 12.7%
CCN(CC)S(=O)(=O)c1ccc(NS(=O)(=O)c2cccc(C)c2)cc1 9.12%
Cc1ccc(/C=N/Nc2ncnc3nc[nH]c23)cc1 12.2%
Cc1cccc(N2CCN(C(=O)CCCOc3ccccc3)CC2)c1C 6.59%
CCN1C(=O)CCN(C2CCCC2)c2nc(Nc3ccc(C(=O)NC4CCN(C)CC4)cc3OC)ncc21 4.88%
CC(=O)Nc1ccc(C(=O)COC(=O)C2CC2C)c(F)c1 (centres undefined) 3.26%
Fc1ccc(-c2ccc3c(n2)CCCN3Cc2ccccn2)cc1 9.57%
O=C(NC(=O)c1ccccc1)Nc1ccccc1O 4.25%
O=C(Nc1ccccc1N1CCN(c2ccccc2)CC1)c1ccccc1 -3.36%
Oc1[nH]c2ccccc2c1C=Nc1ccc2c(c1)OCO2 14.2%
COc1ccccc1C(=O)N(C)c1nnc(-c2ccccc2)s1 17.6%
CCOc1cccc(C(=O)Nc2ccc3c(c2)OCCO3)c1 5.21%
CCNc1nc(-c2cc3ccccc3o2)cs1 2.6%
c1ccc2oc(-c3ccn[nH]3)cc2c1 10.9%
Oc1ccc(Cl)cc1CNc1nccs1 10.9%
CN(C)c1ccc(/C=N/NC(=O)c2ccn(C)n2)cc1 13.3%
O=C(NCCc1cccs1)C1CC(c2ccccc2[N+](=O)[O-])=NO1 (centres undefined) 9.24%
Clc1ccccc1CSc1nc2ccncc2[nH]1 8.37%
c1ccc(-c2ccc(-c3ccccn3)s2)nc1 13.1%
CC(=O)Nc1ccc2nc(-c3ccccn3)[nH]c2c1 3.19%
NC(=O)c1ccccc1OCc1nc2ccccc2s1 8.49%
Cc1ccc(NC(=O)c2cc3c(s2)CCCC3)cc1 16.9%
COc1ccc(-c2cc(-c3ccc(OC)cc3)[nH]n2)cc1 3.32%
COc1ccc2cc(-c3ccccc3)ncc2c1 11.6%
Cc1ccc(C)c(NC(=O)c2cc3ccccn3n2)c1 10.6%
O=C(Nc1ccc(Br)cc1)c1cc2ccccn2n1 9.98%
Clc1ccc(-n2nnc(-c3cccnc3)n2)cc1Cl 9.11%
O=C(Nc1ccc(F)cc1F)c1csc(-c2cccs2)n1 8.48%
Cc1nc([N+](=O)[O-])cn1CC(O)c1ccc(Cl)cc1 (centres undefined) 0.757%
COc1ccc(C(=O)c2oc3ccc(OC)cc3c2N)cc1 9.38%
Nc1c(C(=O)c2ccccc2)oc2ccc(Br)cc12 5.38%
COc1ccc(C(=O)Nc2ccc3c(c2)nc2n3CCSC2)cc1 12.5%
Cc1ccc2cc(C#N)c(SCC(=O)N3CCCC3)nc2c1 8.83%
NC(=O)C(=O)N/N=C1\CCc2ccccc21 10.6%
O=C(CC(=O)c1ccccc1)Nc1ccccc1 12.6%
CC(=O)Nc1cccc(NC(=O)CCCC(=O)O)c1 -0.366%
CC(C)c1ccc(Nc2nnc(SCC(=O)NCC3CCCO3)s2)cc1 (centres undefined) 16.7%
CCCc1cc(C(=O)Nc2cccc(Cl)c2)no1 5.04%
CCCc1cc(C(=O)Nc2cccnc2)no1 10.9%
O=C(Nc1ccc(N2CCCCC2)cc1)c1cncc(Br)c1 15.3%
Nc1c(-c2cccc(Cl)c2)cnc2c(-c3ccccc3)cnn12 4.5%
Cc1occc1C(=O)N/N=C/c1ccc2c(c1)OCO2 2.18%
O=C(NN=Cc1ccc2c(c1)OCO2)c1ccccc1 18.2%
CCOC(=O)c1ccc(-c2ccc(C=O)o2)cc1 7.08%
CCOC(=O)c1ccc(NC(=O)N(CC)CC)cc1 11.7%
O=C(Nc1ccc2c(c1)OCCO2)c1cncc(Br)c1 6.75%
C=CCn1c(C)cc(C(=O)CSc2nc3ccccc3o2)c1C 2.6%
COc1cc(C2C3=C(CC(C)(C)CC3=O)Nc3c2c(=O)[nH]c(=O)n3Cc2ccccc2)ccc1O (centres undefined) 3.49%
CC(=O)Oc1ccc2occ(C(=O)c3cccs3)c2c1 17.3%
O=C(c1ccc(Br)cc1)c1coc2ccc(O)cc12 18.8%
COc1ccc(C(=O)NN/C(=N/S(=O)(=O)c2ccc(C)cc2)c2ccccc2)cc1 7.8%
Cc1[nH]c2ccc(F)cc2c1CCN1C(=O)OC(C)(C)C1(C)O (centres undefined) 5.62%
COc1ccc(C(=O)O/N=C(\N)c2ccccc2)cc1OC 11.8%
COc1cc(/C=C/C(=O)N2CCC=CC2=O)cc(OC)c1OC -6.11%
Oc1ccc(-c2cn3ccccc3n2)cc1 23.2%
CC(=O)Nc1ccccc1OCC(=O)c1ccc2c(c1)OCO2 9.06%
Clc1ccccc1/C=C/c1nc(-c2cccnc2)no1 6.34%
C(=C\c1nc(-c2ccncc2)no1)/c1ccccc1 9.12%
Cc1ccc(NC(=O)C(=O)c2c[nH]c3ccccc23)cc1 9.92%
COc1ccc2[nH]cc(/C=C/C(=O)c3ccccc3)c2c1 20.3%
Cc1cccc2cc(/C=N/Nc3ccc(C(=O)O)cc3)c(Cl)nc12 8.76%
Brc1ccccc1-n1nnc(-c2cnc3ccccc3c2)n1 3.75%
COc1ccc(C(=O)Nc2cc(C)on2)cc1 4.98%
COc1ccc(-c2ccc(SCC(=O)Nc3nnc(C)s3)nn2)cc1 3.75%
O=C(COc1ccc([N+](=O)[O-])cc1Cl)N1CCc2ccccc21 5.95%
O=C(COc1ccc2c(c1)CCC2)N1CCc2ccccc21 16.6%
O=C(Nc1ccccn1)C(=O)Nc1ccccn1 7.92%
O=C(Nc1ccccc1O)c1csc2c1CCCC2 6.88%
Cc1cc(SCC(=O)c2ccc(Cl)cc2)nc(=O)[nH]1 8.19%
O=C(Nc1nc(-c2ccccn2)cs1)C12CC3CC(CC(O)(C3)C1)C2 8.62%
CCC(C)NC(=O)c1cc(-c2ccc3c(c2)OCO3)on1 (centres undefined) 13.7%
c1ccc(N=NC2=NN(c3ccccc3)CS2)cc1 11.2%
O=c1c(N=Nc2ccccc2)c[nH]n1-c1ccccc1 14.2%
CCc1ccc(C(=O)CCC(=O)Nc2ccc(OC)c(S(=O)(=O)N3CCCCC3)c2)cc1 5.78%
CCOc1ccccc1-n1nnnc1SCC(=O)O 0.553%
Cc1c(CC(=O)N[C@H](C(=O)O)C(C)C)c(=O)oc2cc3c(cc12)CCC(C)(C)O3 5.83%
Cn1cccc1-c1nc2ccc(NC(=O)c3ccco3)cc2[nH]1 11.8%
O=C(Nc1ccc2nc(-c3ccco3)[nH]c2c1)c1ccco1 12.9%
O=C(Nc1ccc2c(c1)Cc1ccccc1-2)c1ccccc1F 6.96%
CCOC(=O)C1CCCN(C(=O)CCc2nnc(-c3ccc(C(C)=O)s3)o2)C1 (centres undefined) 10.3%
Cc1ccc(C)c(N2CCN(C(=O)CCc3nc(-c4ccccc4C(F)(F)F)no3)CC2)c1 12.2%
Cc1ccc(OCc2cc(C(=O)N3CCN(c4ccccc4)CC3)no2)cc1C 15.5%
CC(=O)Nc1cccc(NC(=O)c2cc3ccccc3o2)c1 7.51%
